# Results taken from PubChem BioAssay (EPA / NIEHS).
# “And” between values parts separate entries of the source, which are not always exact repeats. Equal entries are not always repeated. Records with an inconclusive call do not appear. The source holds several records for some structures; these can differ, active in one and inactive in another. The source made the active and inactive calls. The calls were made as follows, unless noted: active = hit-call score of the fitted dose curve at least 0.9, where 1 is the maximum; inconclusive = response in the unintended direction; inactive = score below 0.9.
# Tests used:
# [1] = molecular target: human Norepinephrine Transporter (NET), SLC6A2 (gene 6530) (UniProt P23975); assay: NVS_TR_hNET: NovaScreen (NVS) Transporter Assay for human Norepinephrine Transporter (NET) (AID 2283377);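 also: cell-free membrane protein extracted from CHO cells expressing human NET; displacement of radioligand from human NET seen as loss of scintillation signal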
# Sequence of human Norepinephrine Transporter (NET), SLC6A2 (gene 6530) (P23975 whole entry, looked up): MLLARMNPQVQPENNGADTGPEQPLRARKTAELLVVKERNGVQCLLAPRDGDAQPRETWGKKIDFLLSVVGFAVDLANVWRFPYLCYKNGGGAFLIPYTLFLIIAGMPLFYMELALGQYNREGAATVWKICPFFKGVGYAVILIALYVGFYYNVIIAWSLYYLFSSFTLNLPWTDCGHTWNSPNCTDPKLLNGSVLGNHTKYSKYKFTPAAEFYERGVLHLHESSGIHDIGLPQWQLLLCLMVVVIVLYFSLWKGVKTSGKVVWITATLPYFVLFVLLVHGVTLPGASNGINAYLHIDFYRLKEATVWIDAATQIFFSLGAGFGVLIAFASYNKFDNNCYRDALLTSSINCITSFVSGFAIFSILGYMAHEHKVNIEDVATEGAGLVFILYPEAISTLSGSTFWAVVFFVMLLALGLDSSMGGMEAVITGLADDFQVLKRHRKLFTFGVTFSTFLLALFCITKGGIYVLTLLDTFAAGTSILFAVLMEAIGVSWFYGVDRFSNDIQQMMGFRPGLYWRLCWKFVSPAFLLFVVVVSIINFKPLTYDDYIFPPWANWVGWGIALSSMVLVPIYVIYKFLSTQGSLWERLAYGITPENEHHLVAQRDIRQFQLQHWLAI
# Summary of the method: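 CHO cell extracts expressing the transporter; tritiated or iodinated tracer displaced competitively; filtration plus scintillation readout at 1 h. Single-point duplicates at 25 uM, concentration series for follow-up; activity = signal drop relative to DMSO.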
# [2] = molecular target: Agonist Androgen Response Element (ARE), AR (gene 367) (UniProt P10275); assay: OT_AR_ARELUC_AG_1440: Odyssey Thera (OT) 24-hour CHO-K1 Luciferase Assay for Agonist Androgen Response Element (ARE) (AID 2283379)
# Sequence of Agonist Androgen Response Element (ARE), AR (gene 367) (P10275 whole entry, looked up): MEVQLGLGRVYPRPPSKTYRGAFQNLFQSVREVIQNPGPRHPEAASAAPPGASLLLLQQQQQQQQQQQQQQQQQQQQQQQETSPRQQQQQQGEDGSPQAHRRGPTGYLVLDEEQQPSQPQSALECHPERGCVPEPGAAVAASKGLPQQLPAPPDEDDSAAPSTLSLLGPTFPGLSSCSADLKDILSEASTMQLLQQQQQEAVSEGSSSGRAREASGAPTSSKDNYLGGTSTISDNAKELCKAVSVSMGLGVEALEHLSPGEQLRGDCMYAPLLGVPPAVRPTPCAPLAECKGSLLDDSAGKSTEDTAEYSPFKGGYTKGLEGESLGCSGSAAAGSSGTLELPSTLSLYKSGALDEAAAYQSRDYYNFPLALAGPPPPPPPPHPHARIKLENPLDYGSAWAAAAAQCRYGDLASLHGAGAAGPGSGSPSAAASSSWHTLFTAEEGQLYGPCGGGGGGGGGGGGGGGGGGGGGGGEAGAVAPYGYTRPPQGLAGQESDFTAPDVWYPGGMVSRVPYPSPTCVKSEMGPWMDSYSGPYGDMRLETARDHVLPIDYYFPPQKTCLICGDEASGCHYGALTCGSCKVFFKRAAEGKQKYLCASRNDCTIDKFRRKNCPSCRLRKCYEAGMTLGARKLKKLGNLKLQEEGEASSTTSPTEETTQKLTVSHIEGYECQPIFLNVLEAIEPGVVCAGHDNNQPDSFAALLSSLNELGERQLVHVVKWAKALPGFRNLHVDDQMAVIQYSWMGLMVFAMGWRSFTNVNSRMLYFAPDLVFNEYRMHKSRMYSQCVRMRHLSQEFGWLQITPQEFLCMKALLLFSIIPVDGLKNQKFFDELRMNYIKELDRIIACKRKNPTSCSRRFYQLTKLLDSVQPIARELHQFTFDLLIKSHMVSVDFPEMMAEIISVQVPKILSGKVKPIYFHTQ
# Summary of the method: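 Gain-of-signal reporter endpoint: cells (CHO-K1, hamster) are treated 24 h, luciferin/ATP reagent added, and luminescence compared with DMSO baseline.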
# [3] = molecular target: Estrogen receptor beta (Homo sapiens) (UniProt Q92731); assay: OT_ER_ERbERb_1440: Odyssey Thera (OT) 24-hour HEK293T Protein-Complementation Assay for Estrogen Receptor-beta/-beta Homodimer (AID 2283380);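 also: scored as signal increase over DMSO baseline for both agonists and antagonists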
# Sequence of Estrogen receptor beta (Homo sapiens) (Q92731 whole entry, looked up, the tested form may be a part): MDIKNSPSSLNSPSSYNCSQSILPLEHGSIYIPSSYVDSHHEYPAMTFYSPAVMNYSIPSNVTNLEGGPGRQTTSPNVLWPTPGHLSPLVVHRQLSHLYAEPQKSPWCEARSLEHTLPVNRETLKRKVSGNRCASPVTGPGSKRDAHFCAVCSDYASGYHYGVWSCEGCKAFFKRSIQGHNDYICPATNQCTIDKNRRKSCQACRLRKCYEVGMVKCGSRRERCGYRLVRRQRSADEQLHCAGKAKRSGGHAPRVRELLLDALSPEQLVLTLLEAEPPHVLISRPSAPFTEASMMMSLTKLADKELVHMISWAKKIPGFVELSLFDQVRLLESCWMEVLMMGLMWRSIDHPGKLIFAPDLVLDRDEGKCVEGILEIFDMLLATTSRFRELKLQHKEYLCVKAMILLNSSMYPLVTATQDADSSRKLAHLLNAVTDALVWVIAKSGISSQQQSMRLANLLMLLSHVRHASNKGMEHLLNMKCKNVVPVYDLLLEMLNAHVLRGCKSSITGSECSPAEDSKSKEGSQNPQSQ
# Summary of the method: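 HEK293T cells stably expressing ER beta LBD (aa 310-547) homodimer fragment-complementation reporter, dosed 24 h. Cells formaldehyde-fixed, Draq5-stained; gain in nuclear (agonist) or nuclear plus cytoplasmic (antagonist) fluorescence versus DMSO read by laser scanning cytometry.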
# [4] = molecular target: Estrogen receptor (Homo sapiens) (UniProt P03372); assay: OT_ERa_GFPERaERE_0480: Odyssey Thera (OT) 8-hour HeLa Transcription Induction Assay for Estrogen Receptor (AID 2283381; active = hit-call score of the fitted dose curve at least 0.9, where 1 is the maximum; inactive = score below 0.9)
# Sequence of Estrogen receptor (Homo sapiens) (P03372 whole entry, looked up): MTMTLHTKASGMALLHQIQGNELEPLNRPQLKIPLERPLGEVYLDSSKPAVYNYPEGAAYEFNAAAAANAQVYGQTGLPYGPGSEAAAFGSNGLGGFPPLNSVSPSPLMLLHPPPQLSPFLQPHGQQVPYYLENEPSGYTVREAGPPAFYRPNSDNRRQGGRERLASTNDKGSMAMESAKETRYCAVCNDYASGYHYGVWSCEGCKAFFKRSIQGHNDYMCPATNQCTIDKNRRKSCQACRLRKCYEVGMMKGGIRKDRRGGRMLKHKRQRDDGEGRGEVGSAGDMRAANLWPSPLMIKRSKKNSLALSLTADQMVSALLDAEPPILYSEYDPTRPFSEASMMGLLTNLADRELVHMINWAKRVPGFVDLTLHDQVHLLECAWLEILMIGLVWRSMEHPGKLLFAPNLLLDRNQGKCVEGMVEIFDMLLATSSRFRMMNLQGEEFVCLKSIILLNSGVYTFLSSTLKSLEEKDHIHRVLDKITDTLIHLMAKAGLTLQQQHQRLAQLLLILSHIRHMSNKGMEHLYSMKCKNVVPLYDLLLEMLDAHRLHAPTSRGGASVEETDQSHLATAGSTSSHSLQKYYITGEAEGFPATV
# Summary of the method: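 Fluorescence microscopy with high-content image analysis measures ERE-driven GFP induction in HeLa cells at 8 h post-dose. Increases fitted against DMSO baseline.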
# [5] = molecular target: Estrogen receptor (Homo sapiens) (UniProt P03372); assay: OT_ERa_GFPERaERE_0120: Odyssey Thera (OT) 2-hour HeLa Transcription Induction Assay for Estrogen Receptor (AID 2283382)
# Summary of the method: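 Fluorescence-microscopy images of the GFP-ERα/ERE reporter, scored by high-content image algorithms, give the readout. HeLa exposure lasted 2 h, and only signal increase over DMSO was fitted.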
# [6] = molecular target: Bile acid receptor (Homo sapiens) (UniProt Q96RI1); assay: OT_FXR_FXRSRC1_0480: Odyssey Thera (OT) 8-hour HEK293T Protein-Complementation Assay for Farnesoid X receptor/SRC-1 Co-activator (AID 2283383)
# Sequence of Bile acid receptor (Homo sapiens) (Q96RI1 whole entry, looked up, the tested form may be a part): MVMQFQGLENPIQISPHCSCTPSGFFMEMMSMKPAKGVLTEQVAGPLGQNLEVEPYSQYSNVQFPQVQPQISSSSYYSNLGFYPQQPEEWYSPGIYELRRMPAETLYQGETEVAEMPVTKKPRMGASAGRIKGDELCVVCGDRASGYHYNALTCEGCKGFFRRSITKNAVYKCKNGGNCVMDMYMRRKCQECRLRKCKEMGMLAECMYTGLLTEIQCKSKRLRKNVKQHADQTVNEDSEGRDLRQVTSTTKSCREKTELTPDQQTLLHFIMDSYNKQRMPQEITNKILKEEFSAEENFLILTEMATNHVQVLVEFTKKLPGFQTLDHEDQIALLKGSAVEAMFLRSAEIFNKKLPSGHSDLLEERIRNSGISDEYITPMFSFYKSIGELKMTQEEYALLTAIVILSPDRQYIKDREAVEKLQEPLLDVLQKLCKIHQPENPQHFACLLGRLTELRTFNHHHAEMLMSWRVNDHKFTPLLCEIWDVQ
# Summary of the method: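 Binding of FXR to coactivator SRC-1 was read as fluorescence from a reconstituted split reporter in HEK293T cells, 8 h after chemical addition. Only increases in signal versus DMSO were fit.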
# [7] = molecular target: Bile acid receptor (Homo sapiens) (UniProt Q96RI1); assay: OT_FXR_FXRSRC1_1440: Odyssey Thera (OT) 24-hour HEK293T Protein-Complementation Assay for Farnesoid X receptor/SRC-1 Co-activator (AID 2283384)
# Summary of the method: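 Protein-fragment complementation: FXR and SRC-1 fused to reporter fragments that reassemble on interaction, read by fluorescence intensity. Human HEK293T cells measured 24 h post-dose; positive-direction fit versus DMSO.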
# [8] = molecular target: Retinoic acid receptor RXR-alpha (Homo sapiens) (UniProt P19793); assay: OT_NURR1_NURR1RXRa_0480: Odyssey Thera (OT) 8-hour HEK293T Protein Complementation Assay for Nurr1/retinoid X receptor (RXR) (AID 2283385)
# Sequence of Retinoic acid receptor RXR-alpha (Homo sapiens) (P19793 whole entry, looked up, the tested form may be a part): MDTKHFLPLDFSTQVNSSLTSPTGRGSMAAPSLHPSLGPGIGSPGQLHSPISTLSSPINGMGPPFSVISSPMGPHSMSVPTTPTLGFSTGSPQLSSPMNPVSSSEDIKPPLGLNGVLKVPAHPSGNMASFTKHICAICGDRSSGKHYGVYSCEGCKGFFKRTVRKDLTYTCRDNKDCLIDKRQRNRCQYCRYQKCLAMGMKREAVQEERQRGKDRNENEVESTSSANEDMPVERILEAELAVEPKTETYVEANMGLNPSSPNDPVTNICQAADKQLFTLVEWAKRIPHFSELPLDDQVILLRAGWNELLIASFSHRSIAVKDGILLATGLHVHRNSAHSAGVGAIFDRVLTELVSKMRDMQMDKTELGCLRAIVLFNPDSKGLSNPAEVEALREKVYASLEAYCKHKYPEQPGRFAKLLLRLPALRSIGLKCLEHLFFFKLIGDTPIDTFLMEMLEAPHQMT
# Summary of the method: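 Interaction of Nurr1 with RXRα read as reconstituted reporter fluorescence in a HEK293T fragment-complementation system, 8 h post-treatment; increase over DMSO baseline analysed.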
# [9] = molecular target: Retinoic acid receptor RXR-alpha (Homo sapiens) (UniProt P19793); assay: OT_NURR1_NURR1RXRa_1440: Odyssey Thera (OT) 24-hour HEK293T Protein Complementation Assay for Nurr1/retinoid X receptor (RXR) (AID 2283386)
# Summary of the method: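 Gain in fluorescence, fitted relative to DMSO, reflects Nurr1–RXRα association in HEK293T cells after 24 h dosing. Bait and prey are each linked to a reporter-protein fragment that reassembles on interaction.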
smiles,measurement,setting,value
CC1=C(C(=O)Nc2ccccc2)SCCO1,AC50,[1],11.6 µM (active)
same,outcome,[2],inactive
same,outcome,[3],inactive
same,outcome,[4],inactive
same,outcome,[5],inactive
same,outcome,[6],inactive
same,outcome,[7],inactive
same,outcome,[8],inactive
same,outcome,[9],inactive
COC(=O)C(C)Oc1ccc(Oc2ccc(Cl)cc2Cl)cc1 (centres undefined),outcome,[3],inactive
same,AC50,[6],66.2 µM (active)
same,outcome,[7],inactive
same,outcome,[8],inactive
C=CCC1=C(C)[C@@H](OC(=O)[C@@H]2[C@@H](C=C(C)C)C2(C)C)CC1=O,outcome,[4],inactive
same,outcome,[5],inactive
same,AC50,[6],16.6 µM (active)
same,AC50,[7],50 µM (active)
same,AC50,[8],31.5 µM (active)
same,outcome,[8],inactive
same,AC50,[9],80.6 µM (active)
same,outcome,[9],inactive
CNC(=O)ON=CC(C)(C)SC,outcome,[4],inactive
same,outcome,[5],inactive
same,outcome,[6],inactive
same,outcome,[7],inactive
same,outcome,[8],inactive
same,outcome,[9],inactive
CCc1nn(C)c(C(=O)NCc2ccc(C(C)(C)C)cc2)c1Cl,outcome,[3],inactive
same,outcome,[4],inactive
same,outcome,[5],inactive
same,AC50,[6],0.578 µM (active)
same,AC50,[9],11.6 µM (active)
O=C(O)c1nc(Cl)ccc1Cl,outcome,[4],inactive
same,outcome,[5],inactive
same,outcome,[8],inactive
same,outcome,[9],inactive
CCOC(=O)C(Cl)Cc1cc(-n2nc(C)n(C(F)F)c2=O)c(F)cc1Cl (centres undefined),outcome,[4],inactive
same,outcome,[5],inactive
same,AC50,[6],22.4 µM (active)
same,outcome,[7],inactive
same,AC50,[8],12.7 µM (active)
same,outcome,[8],inactive
same,outcome,[9],inactive
Cc1c(F)c(F)c(COC(=O)C2C(/C=C(\Cl)C(F)(F)F)C2(C)C)c(F)c1F (centres undefined),outcome,[3],inactive
same,outcome,[4],inactive
same,outcome,[5],inactive
same,outcome,[6],inactive
same,outcome,[7],inactive
same,outcome,[8],inactive
COP(N)(=O)SC (centres undefined),outcome,[3],inactive
same,outcome,[4],inactive
same,outcome,[5],inactive
same,outcome,[6],inactive
same,outcome,[7],inactive
same,outcome,[8],inactive
same,outcome,[9],inactive
COP(=S)(OC)Oc1nc(Cl)c(Cl)cc1Cl,outcome,[3],inactive
same,outcome,[4],inactive
same,outcome,[5],inactive
same,outcome,[6],inactive
same,outcome,[8],inactive
same,outcome,[9],inactive
COc1nc(NC(C)C)nc(NC(C)C)n1,outcome,[3],inactive
same,outcome,[4],inactive
same,outcome,[5],inactive
same,outcome,[6],inactive
same,outcome,[9],inactive
CC(Oc1ccc(Cl)cc1Cl)C(=O)O (centres undefined),outcome,[4],inactive
same,outcome,[5],inactive
same,outcome,[6],inactive
same,outcome,[8],inactive
same,outcome,[9],inactive
CCNc1nc(Cl)nc(NCC)n1,outcome,[3],inactive
same,outcome,[4],inactive
same,outcome,[5],inactive
same,outcome,[6],inactive
same,outcome,[7],inactive
same,outcome,[8],inactive
same,outcome,[9],inactive
CC(C)(C)c1ccc(CSc2cnn(C(C)(C)C)c(=O)c2Cl)cc1,outcome,[3],inactive
same,outcome,[4],inactive
same,outcome,[5],inactive
same,AC50,[6],5.14 µM (active)
same,outcome,[7],inactive
same,outcome,[8],inactive
same,outcome,[9],inactive
COc1cnc(OC)n2nc(NS(=O)(=O)c3c(OCC(F)F)cccc3C(F)(F)F)nc12,outcome,[3],inactive
same,outcome,[4],inactive
same,outcome,[5],inactive
same,outcome,[8],inactive
same,outcome,[9],inactive
N#Cc1cc(Br)c(O)c(Br)c1,outcome,[4],inactive
same,outcome,[5],inactive
CCCCC(CC)COC(=O)c1ccccc1C(=O)OCC(CC)CCCC (centres undefined),outcome,[3],inactive
same,outcome,[4],inactive
same,outcome,[5],inactive
same,outcome,[6],inactive
same,outcome,[7],inactive
same,outcome,[8],inactive
same,outcome,[9],inactive
O=C(O)COc1nc(Cl)c(Cl)cc1Cl,outcome,[4],inactive
same,outcome,[5],inactive
same,outcome,[6],inactive
same,outcome,[8],inactive
same,outcome,[9],inactive
CCOc1cc(Oc2ccc(C(F)(F)F)cc2Cl)ccc1[N+](=O)[O-],outcome,[3],inactive
same,outcome,[4],inactive
same,outcome,[5],inactive
same,outcome,[6],inactive
same,outcome,[7],inactive
same,outcome,[9],inactive
COC(=O)C=C(C)OP(=O)(OC)OC,outcome,[3],inactive
same,outcome,[4],inactive
same,outcome,[5],inactive
same,outcome,[6],inactive
same,outcome,[7],inactive
same,outcome,[8],inactive
same,outcome,[9],inactive
C#CCOS(=O)OC1CCCCC1Oc1ccc(C(C)(C)C)cc1 (centres undefined),outcome,[3],inactive
same,outcome,[4],inactive
same,outcome,[5],inactive
same,AC50,[6],21.4 µM (active)
same,AC50,[7],31.1 µM (active)
same,AC50,[8],39.4 µM (active)
same,outcome,[8],inactive
same,AC50,[9],31.6 µM (active)
same,outcome,[9],inactive
CCOP(=S)(OCC)SCn1c(=O)oc2cc(Cl)ccc21,outcome,[3],inactive
same,outcome,[4],inactive
same,outcome,[5],inactive
same,AC50,[6],17.9 µM (active)
same,AC50,[7],12 µM (active)
same,outcome,[8],inactive
same,outcome,[9],inactive
CNC(=S)S,outcome,[3],inactive
same,outcome,[4],inactive
same,outcome,[5],inactive
same,outcome,[9],inactive
Fc1ccc(Oc2ccnc3cc(Cl)cc(Cl)c23)cc1,outcome,[3],inactive
same,outcome,[4],inactive
same,outcome,[5],inactive
same,AC50,[6],12.6 µM (active)
same,AC50,[7],29.1 µM (active)
same,AC50,[8],28.3 µM (active)
same,outcome,[8],inactive
same,AC50,[9],70.8 µM (active) and 65.4 µM (active)
CC(C)C1(C)N=C(c2nc3ccccc3cc2C(=O)O)NC1=O (centres undefined),outcome,[3],inactive
same,outcome,[4],inactive
same,outcome,[5],inactive
same,outcome,[6],inactive
same,outcome,[7],inactive
same,outcome,[8],inactive
same,outcome,[9],inactive
OC(c1ccc(Cl)cc1)(c1cncnc1)c1ccccc1Cl (centres undefined),outcome,[3],inactive
same,AC50,[4],12.1 µM (active)
same,outcome,[5],inactive
same,outcome,[9],inactive
COC(=O)N(OC)c1ccccc1COc1ccn(-c2ccc(Cl)cc2)n1,outcome,[3],inactive
same,outcome,[4],inactive
same,outcome,[5],inactive
same,AC50,[6],1.54 µM (active)
same,AC50,[7],1.45 µM (active)
same,outcome,[8],inactive
same,outcome,[9],inactive
